Records with an inconclusive call do not appear. Active and inactive are the calls of the source. Unless noted, calls follow the shape of the dose curve; as a rule, active = well fitted curve in the direction sought with a large enough effect in the repeat runs; inconclusive = weak or mixed curves; inactive = no such curve, though single readings can be large; an effect the other way counts as inactive or inconclusive.
Assays:
[1] = qHTS assay to identify small molecule antagonists of the estrogen related receptor (ERR) signaling pathway from Tox21 library - cell viability counter screen (AID 1224834); also: nearly all actives have a fitted effect of over 30% in size
Summary of the method: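 CellTiter-Fluor fluorescence, read after 30 min at 37 C, measures viability of ERR cells. Cells plated at 2,000/well and incubated 6 h before pin-tool compound addition, then exposed 17.5 hours at 37 C.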

[2] = target: Luciferin 4-monooxygenase (Photinus pyralis) (UniProt P08659); experiment: qHTS assay to identify small molecule inhibitors of firefly luciferase (AID 1224835); also: nearly all actives have a fitted effect of over 25% in size
Summary of the method: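 Biochemical qHTS: compounds run as interplate titrations against purified firefly enzyme, with D-luciferin and ATP each at its KM concentration. Light output recorded by CCD imaging.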

[3] = qHTS assay to identify small molecule agonists of the constitutive androstane receptor (CAR) signaling pathway - cell viability counter screen (AID 1224836); also: nearly all actives have a fitted effect of over 45% in size
Summary of the method: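 HepG2 cells stably carrying hCAR and a CYP2B6-2.2kb reporter were plated 4 h, then given compounds at 15 concentrations plus PK11195 (final 0.75 uM). After 23 h at 37 C, viability was read by CellTiter-Fluor fluorescence.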

[4] = qHTS assay to identify small molecule antagonists of the constitutive androstane receptor (CAR) signaling pathway - cell viability counter screen (AID 1224837); also: nearly all actives have a fitted effect of over 45% in size
Summary of the method: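 Cytotoxicity counter-screen: CellTiter-Fluor fluorescence after 23 h compound exposure (15-point qHTS) in double-stable HepG2-CYP2B6-hCAR cells, with 50 nM CITCO added.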

[5] = target: Nuclear receptor subfamily 1 group I member 3 (Homo sapiens) (UniProt Q14994); experiment: qHTS assay to identify small molecule antagonists of the constitutive androstane receptor (CAR) signaling pathway (AID 1224838); also: nearly all actives have a fitted effect of over 40% in size
Summary of the method: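 Antagonism measured as luciferase signal (ONE-Glo, 30 min, room temperature) in CAR-stimulated cells: HepG2-CYP2B6-hCAR double-stable line exposed 24 hr at 37 C to compound in a 15-point series plus 50 nM CITCO.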

[6] = target: Nuclear receptor subfamily 1 group I member 3 (Homo sapiens) (UniProt Q14994); experiment: qHTS assay to identify small molecule agonists of the constitutive androstane receptor (CAR) signaling pathway (AID 1224839);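 also: HepG2 cells stably carrying human CAR and a CYP2B6 luciferase reporter; nearly all actives have a fitted effect of over 15% in size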
Summary of the method: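 HepG2 cells stably expressing hCAR and a CYP2B6-2.2kb luciferase reporter were treated with compounds at 15 concentrations plus 0.75 uM PK11195 (final) for 24 h at 37 C; luminescence was read after ONE-Glo addition.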

[7] = qHTS assay to identify small molecule antagonists of the estrogen related receptor signaling pathway with the pleiotropic PPARgamma coactivator (PGC) from Tox21 10K library - cell viability counter screen (AID 1224840; active = well fitted cell-killing curve with a large enough effect in the repeat runs, not every such curve was filed as active; also: nearly all actives have a fitted effect of over 40% in size)
Summary of the method: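 Counter-screen for cytotoxicity: after 17.5 h compound exposure at 37 C, CellTiter-Fluor reagent added to PGC/ERR cells for 30 min and fluorescence read. Cells were seeded at 2,000 per well 6 h before dosing.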

[8] = qHTS assay to identify small molecule agonists of the hypoxia (HIF-1) signaling pathway - cell viability counter screen (AID 1224844; calls by dose curve; also: nearly all actives have a fitted effect of over 50% in size)
Summary of the method: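 Cytotoxicity measured by CellTiter-Glo ATP luminescence in the wells also read for beta-lactamase signal. Cells were HRE-bla ME-180 (2,000/well, 0.5% dialyzed FBS), exposed to compounds for 17 h at 37C.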

[9] = qHTS assay to identify small molecule agonists of H2AX (AID 1224845; active = well fitted activation curve with a large enough effect in the signal ratio in the repeat runs, not every such curve was filed as active; the % refers to the signal ratio)
Summary of the method: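 Wild-type CHO-K1 cells, plated overnight, exposed 3hr at 37C to 15 concentrations (0.76% DMSO final). Lysed, then HTRF anti-pH2AX (S139) cryptate and anti-H2AX-d2 antibodies, 24 hr room temperature; 665/620 nm emission read.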

[10] = qHTS assay to identify small molecule agonists of the hypoxia (HIF-1) signaling pathway (AID 1224846; active = well fitted activation curve with a large enough effect in the signal ratio in the repeat runs, not every such curve was filed as active; the % refers to the signal ratio)
Summary of the method: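 Compounds added to ME-180 cells carrying hypoxia-response-element beta-lactamase reporter (0.5% dialyzed FBS, 5 h preplating), 17 h at 37C; agonist activity detected by CCF4-AM B/G FRET read-out.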

[11] = qHTS RealTime-Glo MT Cell Viability Assay in HepG2 cells - 24 hour (AID 1224867); also: nearly all actives have a fitted effect of over 50% in size
Summary of the method: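 HepG2 cells were seeded at 600 cells/well together with NanoLuc luciferase and a cell-permeant prosubstrate, preincubated 5 h at 37 C/5% CO2, then pin-dosed with compounds in DMSO. Nonlytic luminescence from viable cells was read at each time point.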

[12] = qHTS RealTime-Glo MT Cell Viability Assay in HEK293 cells - 32 hour (AID 1224868); also: top concentration of the series differs between compounds; nearly all actives have a fitted effect of over 50% in size
Summary of the method: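 HEK293 cells were seeded at 600 cells/well together with NanoLuc luciferase and cell-permeant prosubstrate, preincubated 5 h at 37 C/5% CO2, then given compound in DMSO by pintool. Luminescence from viable-cell prosubstrate reduction was read repeatedly over 40 h.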

[13] = A CellTox Green Cytotoxicity Assay to monitor cytotoxicity in HEK293 cells - 0 hour (AID 1224869); also: nearly all actives have a fitted effect of over 50% in size
Summary of the method: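 Fluorescence from a DNA-binding dye excluded by viable cells was measured repeatedly in the same HEK293 wells (600 cells/well) during continuous compound exposure at 37 C. Each assay gives one read point: 0, 8, 16, 24, 32 or 40 h.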

[14] = qHTS RealTime-Glo MT Cell Viability Assay in HepG2 cells - 40 hour (AID 1224870); also: nearly all actives have a fitted effect of over 50% in size
Summary of the method: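 HepG2 cells (600/well) mixed with RealTime-Glo MT reagent, settled 5 h at 37 C/5% CO2 before compound addition. Nonlytic NanoLuc luminescence from viable-cell prosubstrate reduction read repeatedly during 40 h treatment at 37 C.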

[15] = qHTS assay to identify small molecule antagonists of the estrogen related receptor signaling pathway with the pleiotropic PPARgamma coactivator (PGC) from Tox21 10K library (AID 1224841; call rule not given here)
Summary of the method: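 Luminescence (One-Glo, 30 min at room temperature) after 18 h compound treatment at 37 C of PGC/ERR reporter cells plated at 2,000 cells/well and settled 6 h beforehand.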

[16] = qHTS assay to identify small molecule agonists of the estrogen related receptor signaling pathway with the pleiotropic PPARgamma coactivator (PGC) from Tox21 10K library (AID 1224842); also: nearly all actives have a fitted effect of over 15% in size
Summary of the method: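 PGC/ERR reporter cell line, 2,000 cells per well, incubated 6 h at 37 C before 23 nL compound in DMSO was added. After 18 h at 37 C, One-Glo luminescence read following 30 min at room temperature.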

[17] = target: Thyrotropin receptor (Homo sapiens) (UniProt P16473); experiment: qHTS assay to identify small molecule agonists of the thyroid stimulating hormone receptor (TSHR) signaling pathway (AID 1224843; calls by dose curve; also: nearly all actives have a fitted effect of over 45% in size)
Summary of the method: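 Agonist-mode screen: TSHR HEK293 cells received test chemicals for half an hour at room temperature, then HTRF cAMP detection reagents for one hour prior to fluorescence measurement. Each chemical ran as a 15-concentration series, triplicated.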

[18] = qHTS assay to identify small molecule agonists of H2AX - cell viability counter screen (AID 1224847; calls by dose curve; also: top concentration of the series differs between compounds; nearly all actives have a fitted effect of over 30% in size)
Summary of the method: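 Wild-type CHO-K1 cells (10% FBS medium) were plated overnight at 37C, exposed to compounds at 15 concentrations for 3 hr at 37C (0.76% DMSO final), and viability was read as CellTiter-Glo luminescence after 30 min at room temperature.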

[19] = qHTS assay to identify small molecule antagonists of the estrogen related receptor (ERR) signaling pathway from Tox21 library (AID 1224848); also: nearly all actives have a fitted effect of over 50% in size
Summary of the method: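 Quantitative high-throughput format: ERR reporter cells (2,000/well) pre-incubated 6 h, treated 18 h at 37 C with compounds in DMSO alongside positive and negative controls, then read by ONE-Glo luminescence.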

[20] = qHTS assay to identify small molecule agonists of the estrogen related receptor (ERR) signaling pathway from Tox21 library (AID 1224849; calls by dose curve; also: nearly all actives have a fitted effect of over 15% in size); conditions: ERR reporter cell line, ONE-Glo luciferase, 18 h
Summary of the method: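 Luminescent agonist read-out (One-Glo, 30-minute room-temperature incubation) following 18-hour compound treatment at 37 C of the ERR cell line, which had been plated 6 hours before dosing.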
% is scaled to controls: 0 for no effect and ±100 for the full control effect.

Chain of Luciferin 4-monooxygenase (Photinus pyralis) (P08659 whole entry, looked up): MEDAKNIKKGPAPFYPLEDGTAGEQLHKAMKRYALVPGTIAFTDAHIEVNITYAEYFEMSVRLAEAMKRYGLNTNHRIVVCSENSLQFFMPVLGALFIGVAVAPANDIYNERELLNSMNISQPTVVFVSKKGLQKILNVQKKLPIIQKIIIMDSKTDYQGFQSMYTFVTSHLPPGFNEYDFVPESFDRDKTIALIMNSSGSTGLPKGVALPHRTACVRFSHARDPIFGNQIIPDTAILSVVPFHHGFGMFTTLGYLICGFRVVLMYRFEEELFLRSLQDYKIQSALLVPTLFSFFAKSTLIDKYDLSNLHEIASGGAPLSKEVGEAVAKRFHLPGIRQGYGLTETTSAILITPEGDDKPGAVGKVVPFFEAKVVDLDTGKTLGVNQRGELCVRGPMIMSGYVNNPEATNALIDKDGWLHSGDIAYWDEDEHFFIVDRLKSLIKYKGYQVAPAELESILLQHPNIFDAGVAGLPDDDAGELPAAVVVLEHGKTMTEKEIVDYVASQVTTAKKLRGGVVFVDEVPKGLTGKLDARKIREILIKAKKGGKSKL
Chain of Nuclear receptor subfamily 1 group I member 3 (Homo sapiens) (Q14994 whole entry, looked up): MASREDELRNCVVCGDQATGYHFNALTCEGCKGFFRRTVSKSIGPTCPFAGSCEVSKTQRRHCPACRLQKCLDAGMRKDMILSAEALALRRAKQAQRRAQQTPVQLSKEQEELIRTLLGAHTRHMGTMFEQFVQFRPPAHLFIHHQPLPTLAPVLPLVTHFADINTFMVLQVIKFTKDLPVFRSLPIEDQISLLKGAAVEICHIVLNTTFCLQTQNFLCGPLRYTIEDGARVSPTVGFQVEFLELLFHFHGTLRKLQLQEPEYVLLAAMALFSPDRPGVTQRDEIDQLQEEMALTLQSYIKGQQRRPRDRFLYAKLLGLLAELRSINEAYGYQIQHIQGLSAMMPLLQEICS
Chain of Thyrotropin receptor (Homo sapiens) (P16473 whole entry, looked up): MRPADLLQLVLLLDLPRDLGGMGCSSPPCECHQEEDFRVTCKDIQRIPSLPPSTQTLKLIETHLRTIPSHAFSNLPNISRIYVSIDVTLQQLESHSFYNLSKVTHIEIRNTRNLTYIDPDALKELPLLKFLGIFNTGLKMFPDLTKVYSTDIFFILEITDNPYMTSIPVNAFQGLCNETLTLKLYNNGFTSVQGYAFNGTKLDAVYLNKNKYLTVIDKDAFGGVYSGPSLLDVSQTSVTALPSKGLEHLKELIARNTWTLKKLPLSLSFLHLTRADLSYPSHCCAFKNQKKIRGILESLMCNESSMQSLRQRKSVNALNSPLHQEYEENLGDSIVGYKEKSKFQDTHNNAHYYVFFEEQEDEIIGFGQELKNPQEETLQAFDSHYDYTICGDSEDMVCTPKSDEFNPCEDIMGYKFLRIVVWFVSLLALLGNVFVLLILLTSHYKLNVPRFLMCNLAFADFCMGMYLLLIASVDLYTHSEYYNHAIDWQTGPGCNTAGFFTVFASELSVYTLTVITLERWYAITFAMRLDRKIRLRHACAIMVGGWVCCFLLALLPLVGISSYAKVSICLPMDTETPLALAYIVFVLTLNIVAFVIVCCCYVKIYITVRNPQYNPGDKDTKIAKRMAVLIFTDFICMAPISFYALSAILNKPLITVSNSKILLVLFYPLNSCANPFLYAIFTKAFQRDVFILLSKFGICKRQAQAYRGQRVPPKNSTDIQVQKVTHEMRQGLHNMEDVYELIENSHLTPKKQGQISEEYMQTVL

C[C@@H](O)[C@H](N)C(=O)O
inactive: viability change, negative = cytotoxic [1] 0.354% [at 19 µM] | activity change, negative = inhibition [2] 1.37% [at 23.6 µM] | viability change, negative = cytotoxic [3] -1.25% [at 19 µM] | activity change, negative = cytotoxicity [4] 9.9% [at 19 µM] | activity, negative = inhibition [5] 17.3% [at 19 µM] | activation [6] -3.11% [at 19 µM] | viability change, negative = cytotoxic [7] 0.388% [at 19 µM] | activity change, negative = cytotoxicity [8] -2.15% [at 15.8 µM] | activation (H2AX phosphorylation) [9] 0.0265% [at 31.6 µM] | activation [10] -0.487% [at 15.8 µM] | activity change, negative = cytotoxicity [11] 0.0975% [at 15.8 µM] | activity change, negative = cytotoxic [12] 0.135% [at 15.8 µM] | cytotoxicity [13] -4.33% [at 15.8 µM] | activity change, negative = cytotoxic [14] -3.3% [at 15.8 µM]

Cc1cc(C(C)(C)C)cc(C)c1CC1=NCCN1
inactive: Potency [1] | Potency [2] | Potency [3] | Potency [4] | Potency [5] | Potency [7] | Potency [15] | Potency [16] | Potency [17] | Potency [8] | Potency [9] | Potency [18] | Potency [19] | activity change, positive = activation ([20]; at 42.5 µM (top of the series)) -3.5% | Potency [11] | Potency [12] | Potency [13] | Potency [14]

COc1cccc(OC)c1C(=O)O
inactive: Potency [1] | Potency [2] | Potency [3] | Potency [4] | Potency [5] | Potency [6] | Potency [7] | Potency [17] | Potency [8] | Potency [9] | Potency [10] | Potency [11] | Potency [12] | Potency [13] | Potency [14]

Nc1cc(Cl)c(O)c(Cl)c1
inactive: Potency [1] | Potency [2] | Potency [3] | Potency [4] | Potency [5] | Potency [7] | Potency [15] | Potency [16] | Potency [10] | Potency [19] | activity change, positive = activation ([20]; at 92.4 µM (top of the series)) -4.45% | Potency [11] | Potency [13] | Potency [14]

CN(C)CCN1CCN(c2cccc(Cl)c2)C1=O
inactive: Potency [1] | Potency [2] | Potency [3] | Potency [4] | Potency [5] | Potency [7] | Potency [17] | Potency [8] | Potency [9] | Potency [10] | Potency [18] | Potency [11] | Potency [13] | Potency [14]

Clc1nnc(Cl)c2ccccc12
inactive: Potency [1] | Potency [2] | Potency [3] | Potency [4] | Potency [5] | Potency [6] | Potency [7] | Potency [8] | Potency [10] | Potency [18] | Potency [11] | Potency [12] | Potency [13] | Potency [14]

CCC(CC)C(C)CCOC(C)=O (centres undefined)
inactive: Potency [1] | Potency [2] | Potency [3] | Potency [4] | Potency [5] | Potency [6] | Potency [7] | Potency [17] | Potency [9] | Potency [10] | Potency [18] | Potency [11] | Potency [12] | Potency [13] | Potency [14]

— PubChem BioAssay (Tox21)
